Read-out in one assay: CD69, CD69 (gene 969)
Description: BSK_SAg_CD69: BioMAP Diversity Plus: SAg Assay for CD69 Biomarker Activity (AID 2283089).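 As to AC50: cell surface CD69 protein quantified by ELISA with fluorescence detection.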 Conditions: primary human HUVEC with PBMC; actives raise or lower the signal. The essentials:
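ELISA, fluorescence read-out: CD69 on human umbilical vein endothelial cell + PBMC co-culture, 24 h post-dosing. Gain or loss of signal fitted bidirectionally against DMSO baseline.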

Read-out in assay [1]: Monocyte Chemoattractant Protein-1 (MCP1), CCL2 (gene 6347)
Description: BSK_SAg_MCP1: BioMAP Diversity Plus: SAg Assay for Monocyte Chemoattractant Protein-1 (MCP1) Biomarker Activity (AID 2283090). Conditions: primary human HUVEC with PBMC; actives raise or lower the signal. The essentials:
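MCP-1 levels in the endothelial–PBMC SAg co-culture were quantified by ELISA at 24 h post-dosing; both increases and decreases versus DMSO scored. Cytotoxicity monitored by SRB total protein in parallel cultures.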

Read-out in assay [2]: E-selectin (Homo sapiens) (UniProt P16581)
Description: BSK_SAg_Eselectin: BioMAP Diversity Plus: SAg Assay for Eselectin Biomarker Activity (AID 2283091). Conditions: primary human HUVEC with PBMC; actives raise or lower the signal. The essentials:
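Co-culture: HUVEC + PBMC. Dose compound; 24 h. ELISA for E-selectin. Bidirectional fit vs DMSO.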

Read-out in assay [3]: Monokine induced gamma interferon (MIG), CXCL9 (gene 4283)
Description: BSK_SAg_MIG: BioMAP Diversity Plus: SAg Assay for Monokine induced gamma interferon (MIG) Biomarker Activity (AID 2283092). Conditions: primary human HUVEC with PBMC; actives raise or lower the signal. In short, it runs like this: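 ELISA readout of MIG/CXCL9; primary human umbilical vein endothelial cells co-cultured with peripheral blood mononuclear cells; 24 h post-dose; gain/loss fit vs DMSO baseline.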

Assay [4] can be described thus: BSK_SAg_PBMCCytotoxicity: PBMC Cytotoxicity Assessment in the BioMAP Diversity Plus: SAg Assay (AID 2283093).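 Also: PBMC viability measured as Alamar Blue reduction fluorescence at 546/580 nm; fitted both ways against DMSO so a hit may be loss or gain of signal.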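 As to AC50: PBMC superantigen activated with SEB plus TSST-1 one hour after compound addition.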 Conditions: primary human HUVEC with PBMC. The essentials:
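Compound added to 75,000 PBMC/well for 1 h; SEB and TSST-1 then added at 20 ng/mL final each; 90 h incubation; Alamar Blue 6 h; read 546/580 nm ex/em. Activity fitted bidirectionally relative to DMSO baseline.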

Read-out in assay [5]: Interleukin-8 (IL8), CXCL8 (gene 3576)
Description: BSK_SAg_IL8: BioMAP Diversity Plus: SAg Assay for Interleukin-8 (IL8) Biomarker Activity (AID 2283094). Conditions: primary human HUVEC with PBMC; actives raise or lower the signal. The essentials: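 Human umbilical vein endothelial cells co-cultured with peripheral blood mononuclear cells; IL-8 measured by ELISA 24 h after chemical dosing. Bidirectional concentration-response fitting used DMSO as negative control and activity baseline.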

Assay [6] is described as follows: BSK_SAg_SRB: Viability Assessment in the BioMAP Diversity Plus: SAg Assay (AID 2283096).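 Also: cells read one day after compound addition; hits may be either gain or loss of signal compared with DMSO.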 Conditions: primary human HUVEC with PBMC. The essentials: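 Total protein by sulforhodamine B staining, 24 h after dosing, in HUVEC–PBMC co-culture; DMSO-referenced bidirectional fitting.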
Assay [7] addresses human CYP19A1, CYP19A1 (gene 1588) (UniProt P11511). Description: NVS_ADME_hCYP19A1: NovaScreen (NVS) CYP450-related Enzyme Activity (ADME) Assay for human CYP19A1 (AID 2283098; active = hit-call score of the fitted dose curve at least 0.9, where 1 is the maximum). In short, it runs like this: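 Biochem, cell-free; recombinant enzyme + specific substrate; fluorescence intensity at 0.5 h post-dose; 10 uM duplicate primary, conc. series for actives; acetonitrile = negative control/baseline; positive and negative controls on every plate.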

A short description of assay [8]: BSK_SAg_Proliferation: Cell Proliferation Assessment in the BioMAP Diversity Plus: SAg Assay (AID 2283095).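 Also: relative cell number as total protein by SRB absorbance in sub-confluent culture.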 Conditions: primary human HUVEC with PBMC. In short, it runs like this:
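Human umbilical vein endothelial cells co-cultured with peripheral blood mononuclear cells; total protein measured by sulforhodamine B staining (0.1% SRB after 10% TCA fixation), absorbance at 560 nm, at 96 h. Bidirectional fit against DMSO baseline.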

Assay [9] addresses Cytochrome P450 2C19 (Homo sapiens) (UniProt P33261). Description: NVS_ADME_hCYP2C19: NovaScreen (NVS) CYP450-related Enzyme Activity (ADME) Assay for human CYP2C19 (AID 2283113; active = hit-call score of the fitted dose curve at least 0.9, where 1 is the maximum;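 as to AC50: potency for inhibition seen as loss of fluorescent signal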). The essentials: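 Fluorescence intensity was measured 1 hour after chemicals were added to insect-cell-derived recombinant CYP2C19 with fluorogenic substrate. Decreased signal versus acetonitrile control was taken as reduced enzyme activity; initial testing used 10 uM in duplicate.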

Assay [10] has as its target human CYP1A1, CYP1A1 (gene 1543) (UniProt P04798). Description: NVS_ADME_hCYP1A1: NovaScreen (NVS) CYP450-related Enzyme Activity (ADME) Assay for human CYP1A1 (AID 2283100; active = hit-call score of the fitted dose curve at least 0.9, where 1 is the maximum). In short, it runs like this: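 Recombinant hCYP1A1 + fluorogenic substrate, cell-free; 1 h; fluorescence read. Single-point 10 uM (duplicate) → concentration series, max 20 uM. Acetonitrile negative control.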

Assay [11] deals with human CYP2C8, CYP2C8 (gene 1558) (UniProt P10632). Description: NVS_ADME_hCYP2C8: NovaScreen (NVS) CYP450-related Enzyme Activity (ADME) Assay for human CYP2C8 (AID 2283104). In short, it runs like this: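 Recombinant human CYP2C8 with fluorogenic substrate, 0.5 h, fluorescence intensity; signal loss fitted versus acetonitrile. Screened in duplicate at 10 uM, then actives run in concentration-response up to 20 uM.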

Assay [12] addresses human CYP2J2, CYP2J2 (gene 1573) (UniProt P51589). Description: NVS_ADME_hCYP2J2: NovaScreen (NVS) CYP450-related Enzyme Activity (ADME) Assay for human CYP2J2 (AID 2283106; active = hit-call score of the fitted dose curve at least 0.9, where 1 is the maximum). The essentials: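 Cell-free assay of recombinant CYP2J2 with a fluorogenic substrate, read 1 h after dosing; loss of signal versus acetonitrile. Primary screen at 10 uM in duplicate, then concentration-response up to 20 uM for chemicals passing threshold (e.g., 30% inhibition).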

Data on eight compounds can be found in PubChem BioAssay (EPA / NIEHS).

As a reminder, the AC50 is the concentration at which the activity in the assay is half-maximal.

Structures are written as SMILES. Several values for one entry are separate records, joined by “and”; a condition that tells them apart may be missing. Equal values may be shown once. Records with an inconclusive call do not appear. The source holds several records for some structures; these can differ, active in one and inactive in another. Activity calls are given as the source filed them. The calls were made as follows, unless noted: active = hit-call score of the fitted dose curve at least 0.9, where 1 is the maximum; inactive = score below 0.9.

Chain of human CYP1A1, CYP1A1 (gene 1543) (P04798 whole entry, looked up): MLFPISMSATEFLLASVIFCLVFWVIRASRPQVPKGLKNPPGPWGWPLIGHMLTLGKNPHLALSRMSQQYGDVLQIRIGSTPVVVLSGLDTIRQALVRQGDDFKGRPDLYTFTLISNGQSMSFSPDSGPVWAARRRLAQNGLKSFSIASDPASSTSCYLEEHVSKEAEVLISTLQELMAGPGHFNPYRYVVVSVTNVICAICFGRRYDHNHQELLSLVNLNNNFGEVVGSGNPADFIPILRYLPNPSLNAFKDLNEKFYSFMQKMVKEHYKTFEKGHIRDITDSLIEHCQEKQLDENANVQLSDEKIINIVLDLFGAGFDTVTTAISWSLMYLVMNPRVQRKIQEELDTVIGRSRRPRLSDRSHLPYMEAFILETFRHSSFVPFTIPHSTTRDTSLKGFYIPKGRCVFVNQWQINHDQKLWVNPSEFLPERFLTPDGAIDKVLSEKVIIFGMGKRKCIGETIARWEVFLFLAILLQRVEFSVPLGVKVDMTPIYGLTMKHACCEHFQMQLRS
Chain of E-selectin (Homo sapiens) (P16581 whole entry, looked up): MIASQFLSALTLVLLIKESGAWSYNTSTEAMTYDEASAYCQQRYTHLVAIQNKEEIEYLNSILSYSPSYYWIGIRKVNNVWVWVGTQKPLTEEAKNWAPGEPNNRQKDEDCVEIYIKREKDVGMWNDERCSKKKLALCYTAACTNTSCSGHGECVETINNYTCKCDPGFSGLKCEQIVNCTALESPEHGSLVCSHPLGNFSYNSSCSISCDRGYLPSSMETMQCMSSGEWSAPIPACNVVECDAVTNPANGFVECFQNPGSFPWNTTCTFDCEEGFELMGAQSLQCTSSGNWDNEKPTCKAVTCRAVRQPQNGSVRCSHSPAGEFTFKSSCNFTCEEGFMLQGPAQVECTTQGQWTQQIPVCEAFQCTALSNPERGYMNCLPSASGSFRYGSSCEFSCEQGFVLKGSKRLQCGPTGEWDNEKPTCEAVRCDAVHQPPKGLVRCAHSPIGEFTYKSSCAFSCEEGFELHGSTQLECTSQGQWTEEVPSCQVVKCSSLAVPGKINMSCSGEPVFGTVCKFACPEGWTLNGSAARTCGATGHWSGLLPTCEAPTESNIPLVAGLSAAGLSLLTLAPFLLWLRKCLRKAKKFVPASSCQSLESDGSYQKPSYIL
Chain of human CYP2C8, CYP2C8 (gene 1558) (P10632 whole entry, looked up): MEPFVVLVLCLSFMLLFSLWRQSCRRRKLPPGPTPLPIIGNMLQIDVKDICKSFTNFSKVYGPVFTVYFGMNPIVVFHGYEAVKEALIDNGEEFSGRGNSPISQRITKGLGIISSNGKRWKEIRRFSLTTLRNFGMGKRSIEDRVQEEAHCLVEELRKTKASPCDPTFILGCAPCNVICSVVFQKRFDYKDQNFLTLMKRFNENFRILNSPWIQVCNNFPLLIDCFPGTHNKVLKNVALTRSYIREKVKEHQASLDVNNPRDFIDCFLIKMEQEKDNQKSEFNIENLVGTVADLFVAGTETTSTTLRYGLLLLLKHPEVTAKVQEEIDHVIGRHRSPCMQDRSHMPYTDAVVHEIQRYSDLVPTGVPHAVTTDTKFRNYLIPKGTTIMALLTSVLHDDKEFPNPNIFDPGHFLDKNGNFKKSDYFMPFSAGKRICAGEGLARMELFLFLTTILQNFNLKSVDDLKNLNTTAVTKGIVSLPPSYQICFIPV
Chain of human CYP19A1, CYP19A1 (gene 1588) (P11511 whole entry, looked up): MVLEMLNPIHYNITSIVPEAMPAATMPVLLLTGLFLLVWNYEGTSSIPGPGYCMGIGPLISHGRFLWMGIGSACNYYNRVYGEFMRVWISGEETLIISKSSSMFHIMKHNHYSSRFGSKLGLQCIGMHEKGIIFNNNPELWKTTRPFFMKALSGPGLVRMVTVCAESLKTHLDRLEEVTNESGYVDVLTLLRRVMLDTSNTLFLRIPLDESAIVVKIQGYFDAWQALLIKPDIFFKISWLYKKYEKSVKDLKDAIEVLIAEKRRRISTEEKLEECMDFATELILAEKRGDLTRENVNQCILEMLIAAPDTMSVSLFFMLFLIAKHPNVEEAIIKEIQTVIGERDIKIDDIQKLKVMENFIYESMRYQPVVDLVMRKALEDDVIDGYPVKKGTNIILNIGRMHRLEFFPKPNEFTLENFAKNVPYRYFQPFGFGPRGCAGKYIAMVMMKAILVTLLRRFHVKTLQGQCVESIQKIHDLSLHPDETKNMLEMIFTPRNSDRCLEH
Chain of human CYP2J2, CYP2J2 (gene 1573) (P51589 whole entry, looked up): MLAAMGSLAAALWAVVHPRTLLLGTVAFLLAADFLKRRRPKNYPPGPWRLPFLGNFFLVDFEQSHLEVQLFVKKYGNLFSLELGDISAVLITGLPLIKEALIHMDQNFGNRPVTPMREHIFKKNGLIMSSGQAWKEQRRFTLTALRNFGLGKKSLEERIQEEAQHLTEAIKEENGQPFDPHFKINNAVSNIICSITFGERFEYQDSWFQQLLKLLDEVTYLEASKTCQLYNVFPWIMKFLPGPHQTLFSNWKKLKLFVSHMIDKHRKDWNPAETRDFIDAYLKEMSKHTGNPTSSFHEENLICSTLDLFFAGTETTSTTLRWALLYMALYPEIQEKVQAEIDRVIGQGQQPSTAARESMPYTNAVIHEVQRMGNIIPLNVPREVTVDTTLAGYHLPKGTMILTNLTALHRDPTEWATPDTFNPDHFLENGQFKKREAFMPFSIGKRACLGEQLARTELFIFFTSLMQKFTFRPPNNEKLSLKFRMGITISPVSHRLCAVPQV

On to `COP(N)(=O)SC` (stereo not drawn), for which the outcome was “inactive” in the assay with CD69, CD69 (gene 969); “inactive” in assay [1]; “inactive” in [2]; “inactive” in assay [3]; “inactive” in [4]; “inactive” in assay [5]. The result in [6] and in assay [7] was inactive.

For `CCON=C(CC)C1=C(O)CC(c2c(C)cc(C)cc2C)CC1=O` (stereo not drawn), the outcome in the assay with CD69, CD69 (gene 969) was “inactive”; in assay [1] it was “inactive”; in assay [2], “inactive”; in assay [3], “inactive”; in [4], “inactive”; in [5], “inactive”. The result in assay [8] and in assay [6] was inactive. For the same compound, in [9], the half-maximal activity concentration (AC50) was 3.37 µM (active).

As for `CCCCOC(=O)c1ccccc1C(=O)OCCCC`, the outcome with CD69, CD69 (gene 969) was “inactive”; in assay [1], “inactive”; in assay [2] it was “inactive”; in assay [3], “inactive”; in assay [4], “inactive”; in [5], “inactive”. Besides, the outcome in [6], in assay [7], in assay [10] and in [11] was inactive. In addition, the AC50 is 20 µM (active) in [2]; 6.73 µM (active) and 7.37 µM (active) in [9].

Regarding `CCNc1nc(Cl)nc(NCC)n1`, the outcome in the assay with CD69, CD69 (gene 969) is “inactive”; in assay [1], “inactive”; in assay [2], “inactive”; in [3], “inactive”; in assay [4], “inactive”; in assay [5], “inactive”. The result in [8], in assay [6] and in [10] was inactive. The AC50 in assay [12] is 0.2 µM (active).

With `COC(=O)C(C)Oc1ccc(Oc2ccc(Cl)cc2Cl)cc1` (stereo not drawn), the outcome in the assay with CD69, CD69 (gene 969) is “inactive”; in assay [1] it was “inactive”; in assay [2] it was “inactive”; in assay [3] it was “inactive”; in [4], “inactive”; in [5] it was “inactive”. Moreover, the result in [8] and in assay [6] was inactive. For the same compound, the AC50 was 20 µM (active) in assay [1]; 10 µM (active) and 14.1 µM (active) and 7.91 µM (active) in [9].

As to `COc1cnc(OC)n2nc(NS(=O)(=O)c3c(OCC(F)F)cccc3C(F)(F)F)nc12`, the outcome with CD69, CD69 (gene 969) was “inactive”; in assay [1], “inactive”; in assay [2], “inactive”; in assay [3], “inactive”; in assay [4], “inactive”; in assay [5], “inactive”. Further, the result in assay [6] was inactive.

Regarding `Fc1ccc(Oc2ccnc3cc(Cl)cc(Cl)c23)cc1`, the AC50 with CD69, CD69 (gene 969) was 14.9 µM (active); in assay [1], 28.2 µM (active); in assay [2], 20.5 µM (active); in [3], 30.6 µM (active); in assay [4], 31.4 µM (active); in assay [5], 15.9 µM (active). For the same compound, the values for the AC50 in assay [8] and in assay [6] were 22.7 µM (active) and 25.5 µM (active), respectively. Also, in assay [9], the compound was classed as inactive.

`COC(=O)c1ccccc1C(=O)OC`: the outcome in the assay with CD69, CD69 (gene 969) is “inactive”; in [1] it was “inactive”; in assay [2], “inactive”; in assay [3], “inactive”; in assay [4], “inactive”; in assay [5], “inactive”. The result in assay [8] and in [6] was inactive.
